# Results taken from the supplement of paper PMC13380429.
# Columns and labels:
# [1] = test system: Vero E6 infected with SARS-CoV-2; experiment: morphology score (similarity to uninfected cells); higher = more like uninfected cells; settings: 24 h
# [2] = test system: Vero E6 infected with SARS-CoV-2; experiment: SARS-CoV-2 infection rate relative to infected DMSO; higher = more infection, active = 60 or less; settings: 24 h
SMILES,morphology score [1],SARS-CoV-2 infection rate [2]
COc1ccccc1OC(=O)c1ccccc1OC(C)=O [guacetisal] (10 µM),0.0562,101% (inactive)
COc1ccc(NS(=O)(=O)c2ccc(I)cc2)cc1N1CCN(C)CC1 (10 µM),0.195,98.5% (inactive)
COc1cc(Nc2nc3ccccc3nc2NS(=O)(=O)c2ccc(NC(=O)c3ccc(C)c(OC)c3)cc2)cc(OC)c1 (10 µM),0.0476,119% (inactive)
Cc1cc(C(=O)Nc2cc(Oc3ccc4nc(NC(=O)C5CC5)cn4n3)ccc2C)n(C)n1 (10 µM),0.227,102% (inactive)
CCCCCCCCCCCCCCCCCCCCCCO [docosanol] (10 µM),0.0474,102% (inactive)
Cn1cc(C(=O)c2cccc3ccccc23)cc1C(=O)O [napirimus] (10 µM),0.122,107% (inactive)
COc1ccc2c(c1)C=C1Cn3c-2c(C2CCCCC2)c2ccc(cc23)C(=O)NS(=O)(=O)N(C)CCOCCN(C)C1=O (10 µM),0.153,97.5% (inactive)
COc1ccccc1CC(=N)N1C[C@@H]2C(=O)CCC(c3ccccc3)(c3ccccc3)[C@@H]2C1 (10 µM),-0.184,110% (inactive)
Cc1nccc2[nH]c(=O)ccc12 [medorinone] (10 µM),0.145,96.5% (inactive)
NC[C@H](O)c1ccc(O)c(O)c1 [norepinephrine] (10 µM),-0.067,109% (inactive)
Cc1cc(O)c2c(=O)c3c(O)cc(O)c4c5c(O)cc(O)c6c(=O)c7c(O)cc(C)c8c1c2c(c34)c(c78)c65 [hypericin] (10 µM),-0.152,114% (inactive)
C=CCc1ccc(O)c(-c2ccc(O)c(CC=C)c2)c1 [honokiol] (10 µM),0.432,80.5% (inactive)
O=C(O)COc1nn(Cc2ccccc2)c2ccccc12 [bendazac] (10 µM),-0.0178,102% (inactive)
CN(C)CCCn1cc(C2=C(c3c[nH]c4ccccc34)C(=O)NC2=O)c2ccccc21 (0.833333 µM),-0.0102,104% (inactive)
CCn1c(=O)[nH]c2cc(Cl)c(Cl)cc21 (10 µM),0.171,83.5% (inactive)
O=C1OC2(c3ccccc31)c1cc(I)c(O)c(I)c1Oc1c2cc(I)c(O)c1I [erythrosine] (0.833333 µM),0.0913,116% (inactive)

SMILES,morphology score [1],SARS-CoV-2 infection rate [2]
CCOc1nc2cccc(C(=O)O)c2n1Cc1ccc(-c2ccccc2-c2noc(=O)[nH]2)cc1 [azilsartan] (10 µM),0.0851,109% (inactive)
C[C@@H](O)[C@H]1C(=O)N2C(C(=O)O)=C(S[C@@H]3CN[C@H](C(=O)Nc4cccc(C(=O)O)c4)C3)[C@H](C)[C@H]12 [ertapenem] (10 µM),0.126,106% (inactive)
CC[C@@H]1C(=O)OC[C@@H]1Cc1cncn1C [pilocarpine] (10 µM),-0.105,110% (inactive)
COc1ccc(/C=C/C(=O)/C=C(O)/C=C/c2ccc(OC)c(OC)c2)cc1OC (10 µM),0.335,80.5% (inactive)
COc1ccc([C@@H]2CC(=O)c3c(O)cc(O)cc3O2)cc1O [hesperetin] (10 µM),0.0387,107% (inactive)
Cc1cccc(Oc2nc3c(C)cccn3c(=O)c2/C=C(\C#N)c2nc3ccccc3s2)c1 (10 µM),0.0471,106% (inactive)
CCOc1ccc(NC(C)=O)cc1 [phenacetin] (10 µM),-0.129,116% (inactive)
O=C(O)c1cn(C2CC2)c2cc(N3CCNCC3)c(F)cc2c1=O [ciprofloxacin] (10 µM),0.046,106% (inactive)
C[C@H]1O[C@H](O[C@H]2[C@H](O)[C@@H](O)[C@@H](O[C@H]3[C@H](O)[C@@H](O)C(O)O[C@@H]3CO)O[C@@H]2CO)[C@H](O)[C@@H](O)[C@@H]1N[C@H]1C=C(CO)[C@@H](O)[C@H](O)[C@H]1O (some centres not stated) [acarbose] (10 µM),0.085,100% (inactive)
Cc1nc2ccccn2c(=O)c1CCN1CCC(C(=O)c2ccc(F)cc2)CC1 [pirenperone] (10 µM),0.172,108% (inactive)
O=C1c2ccccc2C(=O)c2ccccc21 [anthraquinone] (10 µM),0.166,103% (inactive)
C#CCN[C@@H]1CCc2ccccc21 [rasagiline] (10 µM),0.0975,115% (inactive)
Nc1nc(F)nc2c1ncn2[C@@H]1O[C@H](COP(=O)(O)O)[C@@H](O)[C@@H]1O [fludarabine-phosphate] (10 µM),0.103,82.5% (inactive)
CCc1cc(-c2[nH]nc(C)c2-c2ccc3c(c2)OCCO3)c(O)cc1O (0.833333 µM),0.075,114% (inactive)
COc1ccc(-c2ccc3ncc4c(c3c2)n(-c2ccc(N3CCNCC3)c(C(F)(F)F)c2)c(=O)n4C)cn1 (0.833333 µM),0.115,104% (inactive)
